Many of the other results were omitted from the sample, so hits are more common in it than they were.
a7 integrin act – activators of alpha7 integrin expression for muscular dystrophy; 350,000 tested, 0.064% active; alpha7betagal myoblasts, beta-gal FDG fluorescence, 48 h; Potency, µM (series often up to 38.3 µM), most hits filed as activators; further: nearly all actives have a fitted effect of over 60% in size
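Alpha7betagal+/- myoblasts (passage 13) were plated 16-24 hr, then exposed to compounds (1:260 dilution of DMSO stock) for 48 hours at 37C. After MPER lysis, β-galactosidase reporter activity was read as FDG fluorescence (ex 480/em 540) after 30 minutes.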
N370S GC – inhibitors or activators of N370S glucocerebrosidase for Gaucher disease. P04062. N370S GC spleen homogenate, 4MU-glucoside fluorescence. Potency, µM (top dose mostly 59.4 µM), usual class: inhibitors. 330,000 tested, 0.092% active. AID 2101
CBFb-RUNX1 inh – blocks binding between human CBF-beta and RUNX1; Q01196+Q13951; AlphaScreen CBFb-His/RUNX1-biotin binding, biochemical; Potency, µM (highest dose often 59.8 µM), most hits filed as inhibitors; 230,000 tested, under 10 active; AID 1477
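CBF-beta (His) and RUNX1 (biotin), 30 nM each; 20 min preassociation; + compound, 15 min; + beads 50 ng each (Ni, streptavidin), 90 min; RT; AlphaScreen read.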
Glioma ERSR ind – induces the endoplasmic reticulum stress response in human glioma cells; U87-MG GRP78 promoter luciferase reporter, 16 h; Potency, µM, actives largely listed as activators; 420,000 tested, 0.02% active; AID 602332; further: series mostly up to about 76 µM; nearly all actives have a fitted effect of over 35% in size
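Stably transfected U87-MG human glioma cells carrying a GRP78-based luminescent sensor were seeded at 1000 cells/well, pin-dosed with compounds and incubated 16 h. Luciferase reagent was then added, and end-point luminescence was read after 10 min at room temperature.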
Anesthetic bind – binds horse apoferritin like a general anesthetic | P02791 | apoferritin/1-aminoanthracene competitive binding, fluorescence | Potency, µM (highest dose often 77.5 µM), usual class: inhibitors | 350,000 tested, 0.074% active | AID 485281; further: nearly all actives have a fitted effect of over 20% in size
Target sequence (P02791 2-175 limits assumed): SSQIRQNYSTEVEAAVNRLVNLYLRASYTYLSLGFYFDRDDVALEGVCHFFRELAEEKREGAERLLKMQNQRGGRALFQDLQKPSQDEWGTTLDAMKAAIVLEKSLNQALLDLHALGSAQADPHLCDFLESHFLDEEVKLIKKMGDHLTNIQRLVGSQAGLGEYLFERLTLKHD
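In PBS, apoferritin at 10 uM is loaded with 1-AMA from a 50% saturated solution. After 10 min of compound exposure at ambient temperature, reduced 535 nm fluorescence indicates probe displacement.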
ClpP mod – qHTS Assay for Activators of ClpP. ATP-dependent Clp protease proteolytic subunit (Bacillus subtilis (strain 168)), P80244. purified B. subtilis ClpP, FRET peptide cleavage, 20 min. Potency, µM (top dose mostly 57.5 µM). 340,000 tested, 1.9% active. AID 651965, 2013; active means well fitted falling curve with a large enough effect; inconclusive means small, poorly fitted or top-dose-only effect; inactive means no such curve, though single readings can be large or run the other way; further: the source files actives as falling curves though it sought activators and does not explain the sign; nearly all actives have a fitted effect of over 65% in size
Target sequence (P80244 whole entry, looked up): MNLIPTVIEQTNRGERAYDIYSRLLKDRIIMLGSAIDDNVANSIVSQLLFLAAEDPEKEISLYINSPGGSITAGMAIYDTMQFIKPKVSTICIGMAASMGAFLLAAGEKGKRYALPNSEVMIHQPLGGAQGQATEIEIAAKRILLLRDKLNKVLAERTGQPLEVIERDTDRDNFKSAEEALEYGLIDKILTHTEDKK
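Buffer: 100 mM Tris/HCl pH8, 100 mM KCl, 0.05% low protease BSA, 2.5% glycerol, 0.01% Tween-20. ClpP 10 microg/mL final; 20 min RT; delta FRET normalized to ADEP and DMSO controls.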
Hits are given with their value. Unless noted, the call rests on the fitted dose curve; in most records, active means well fitted curve in the direction sought with a large enough effect; inconclusive means small, poorly fitted or top-dose-only effect, or another doubt; inactive means no such curve, though single readings can be large; an effect the other way counts as inactive or inconclusive.

Results for Clc1ccc(N2CCN(Cc3nnc(-c4ccc5c(c4)OCO5)o3)CC2)cc1 ?
Glioma ERSR ind: inactive; Anesthetic bind: inactive; ClpP mod: inactive

How did O=C(COC(=O)Cn1cnc2ccccc2c1=O)Nc1ccc(Cl)cc1 do in these assays?
a7 integrin act: inactive; N370S GC: inactive; CBFb-RUNX1 inh: inactive; Glioma ERSR ind: inactive; Anesthetic bind: inconclusive; ClpP mod: inactive

Results for Cc1ccc(Nc2nc(CSc3nnc(-c4cccnc4)n3-c3ccccc3C)cs2)cc1 ?
a7 integrin act: inactive; N370S GC: inactive; CBFb-RUNX1 inh: inactive; Glioma ERSR ind: inactive; Anesthetic bind: inactive; ClpP mod: 28µM

What do the screens show for `COc1ccc2c(c1)[nH]c1c(=O)n(CCCN3CCOCC3)cnc12`?
a7 integrin act: inactive; N370S GC: inactive; CBFb-RUNX1 inh: inactive; Glioma ERSR ind: inactive; Anesthetic bind: inactive; ClpP mod: inactive

How did Cc1cccc(S(=O)(=O)NCCC(=O)OC(C)C(=O)NC(=O)NC2CCCCC2)c1 (stereo not drawn) do in these assays?
a7 integrin act: inactive; N370S GC: inactive; CBFb-RUNX1 inh: inactive; Glioma ERSR ind: inactive; Anesthetic bind: inconclusive; ClpP mod: 32µM

Results for COc1ccc(CCNc2ncnc3c2c(-c2ccccc2)cn3-c2ccc(Cl)cc2)cc1OC ?
Glioma ERSR ind: inactive; Anesthetic bind: inactive; ClpP mod: 22.4µM

What do the screens show for `CC1=C(C(=O)OC(C)C)C(c2coc3ccccc3c2=O)C2=C(CCCC2=O)N1` (stereo not drawn)?
a7 integrin act: inactive; N370S GC: inactive; CBFb-RUNX1 inh: inactive; Glioma ERSR ind: inactive; Anesthetic bind: inactive; ClpP mod: 3.5µM

How did COc1ccc(-c2nc3cnccn3c2Nc2ccc(C)cc2)cc1 do in these assays?
a7 integrin act: inactive; N370S GC: inconclusive; CBFb-RUNX1 inh: inactive; Glioma ERSR ind: inactive; Anesthetic bind: inactive; ClpP mod: inactive

How did N#Cc1cc2nc(O)c(O)nc2cc1[N+](=O)[O-] do in these assays?
CBFb-RUNX1 inh: inactive; Glioma ERSR ind: inactive; ClpP mod: inactive

What do the screens show for `O=c1cc(-c2ccccc2)[nH]c2nc3ccccc3n12`?
a7 integrin act: inactive; N370S GC: inactive; CBFb-RUNX1 inh: inactive; Glioma ERSR ind: inactive; Anesthetic bind: inactive; ClpP mod: 11.2µM

What do the screens show for `CNC(=S)N(Cc1ccco1)Cc1cc2cc(OC)c(OC)cc2[nH]c1=O`?
a7 integrin act: inactive; N370S GC: inactive; CBFb-RUNX1 inh: inactive; Glioma ERSR ind: inactive; Anesthetic bind: inactive

Results for O=C(COC(=O)Cn1cnc2ccccc2c1=O)Nc1ccc(Cl)c(C(F)(F)F)c1 ?
a7 integrin act: inactive; N370S GC: inactive; CBFb-RUNX1 inh: inactive; Glioma ERSR ind: inactive; Anesthetic bind: 25µM; ClpP mod: inactive

What do the screens show for `Cc1nc(N)c(C#N)c(-c2ccc3c(c2)OCO3)c1C`?
a7 integrin act: inconclusive; N370S GC: inactive; Glioma ERSR ind: inactive; Anesthetic bind: inactive; ClpP mod: inactive

What do the screens show for `O=C(NCC1CCCO1)c1coc2nc3ccccc3nc12` (stereo not drawn)?
a7 integrin act: inactive; N370S GC: inactive; CBFb-RUNX1 inh: inactive; Glioma ERSR ind: inactive; Anesthetic bind: inactive; ClpP mod: inactive

How did COc1ccc(Cl)c(Cn2cnc3c(cnn3C(C)(C)C)c2=O)c1 do in these assays?
Glioma ERSR ind: inactive

What do the screens show for `CCC1(CC)Cc2ccccc2-c2nc(NCCCO)[nH]c(=O)c21`?
a7 integrin act: inactive; N370S GC: inconclusive; CBFb-RUNX1 inh: inactive; Glioma ERSR ind: inactive; Anesthetic bind: inactive

How did O=C(Nc1ccc(Cl)cc1Cl)[C@@H]1CC=C[C@@H]2CCN(C3CCCCC3)C(=O)[C@@H]21 do in these assays?
Glioma ERSR ind: inactive; ClpP mod: inactive

How did Cc1ccc2c(c1)-c1c(cnc3cc(-c4ccc(F)cc4)nn13)CO2 do in these assays?
Glioma ERSR ind: inactive; Anesthetic bind: inactive; ClpP mod: inactive

What do the screens show for `N/C(=N\OC(=O)c1ccc(=O)n(Cc2ccc(Cl)cc2)c1)c1ccccn1`?
a7 integrin act: inactive; N370S GC: inactive; CBFb-RUNX1 inh: inactive; Glioma ERSR ind: inactive; Anesthetic bind: inactive; ClpP mod: inactive

How did N=c1c2c(-c3ccccc3)c(-c3ccccc3)n(Cc3ccccc3)c2ncn1CCCn1ccnc1 do in these assays?
a7 integrin act: inactive; N370S GC: 2.2µM; CBFb-RUNX1 inh: inactive; Glioma ERSR ind: inactive; Anesthetic bind: inactive; ClpP mod: inactive

Results for CCn1c(C(=O)NCc2ccccc2Br)cc2oc3ccccc3c21 ?
Glioma ERSR ind: inactive; Anesthetic bind: inactive; ClpP mod: 22µM

Bioassay records (PubChem BioAssay)
